# Laboratory results as given in PubChem BioAssay (EPA / NIEHS).
# Activity calls are given as the source filed them. The calls were made as follows: active = hit-call score of the fitted dose curve at least 0.9, where 1 is the maximum; inactive = score below 0.9.
# Test: ATG_TA_CIS: Attagene CIS-FACTORIAL HepG2 Assay for human TA Basal Promoter (AID 2282964)
# Conditions: HepG2 Attagene CIS-factorial TA basal promoter reporter; actives raise or lower the signal
# Procedure: ATG_CIS is a cell-based, multiplexed-readout assay that uses HepG2, a human liver cell line, with measurements taken at 24 hours after chemical dosing in a 24-well plate.ATG_TA_CIS is one of 52 assay component(s) measured or calculated from the ATG_CIS assay. It is designed to make measurements of mRNA induction, a form of inducible reporter, as detected with fluorescence intensity signals by Reverse transcription polymerase chain reaction (RT-PCR) and Capillary electrophoresis technology.Data from the assay component ATG_TA_CIS was analyzed into 1 assay endpoint. This assay endpoint, ATG_TA_CIS, was analyzed with bidirectional fitting relative to DMSO as the negative control and baseline of activity. Using a type of inducible reporter, measures of mRNA for gain or loss-of-signal activity can be used to understand the background control at the transcription factor-level as they relate to the gene . Furthermore, this assay endpoint can be referred to as a secondary readout, because this assay has produced multiple assay endpoints where this one serves a background control function. To generalize the intended target to other relatable targets, this assay endpoint is annotated to the background measurement intended target family, where the subfamily is internal marker.
# Human liver HepG2 cells are transiently transfected with multiple reporter transcription units (MRTUs) in 6-well plates using FuGene 6 reagent (Roche; 3 ml FuGene/1 mg DNA). The MRTU constructs are regulated by a cis-regulating element (promoter). […] A major difference between the CIS and TRANS system is that in CIS activities of endogenous TFs are measured, whereas the TRANS assay evaluates changes in activities of exogenous, chimeric NR-Gal4 proteins. […] At the end of 24 hour incubation, total RNA was isolated using TriZol reagent (Invitrogen). The isolated RNA is then reverse-transcribed using oligo(dT) primer and Mo-MLV reverse transcriptase (Invitrogen) with DNAse I (Ambion) treatment for 30 min. The one-tenth of the produced cDNA was amplified by PCR using Taq DNA polymerase (Invitrogen) and two reporter sequence-specific primers. The PCR products were fluorescently labeled by primer extension with 6-arboxyfluorescein (6-FAM) 5'-labeled reporter sequence-specific primer (2 min at 95 C, 20 s at 68 C and 10 min at 72 C) and these products were digested with 5U of HpaI (New England Biolabs) for 2h at 37 C. The fragments were purified using Qiaquick PCR columns (Qiagen), analyzed on an ABI 3130xL genetic analyzer (Applied Biosystems) with peak positions identified by using a set of X-rhodamine (ROX)-labeled MapMarker1000 molecular weight standards (BioVentures). The raw capillary electrophoresis data was processed using Attagraph software (Attagene).
row,Structure (SMILES),outcome
1,Nc1nc(=S)[nH][nH]1,inactive
2,CC(=O)C(F)(F)C(F)(F)F,inactive
3,N#Cc1cccnc1,inactive
4,CC(C)C(C)(N)C#N (stereo not given),inactive
5,CCCCCCCCCCCCBr,inactive
6,CC(C)[N+](=O)[O-],inactive
7,C#C[C@]1(O)CC[C@H]2[C@@H]3CCC4=CC(=O)CC[C@]4(C)[C@H]3CC[C@@]21C,inactive
8,OC[C@@H](O)[C@H]1O[C@@H]2O[C@H](C(Cl)(Cl)Cl)O[C@@H]2[C@H]1O,inactive
9,Clc1cccc(Cl)c1,inactive
10,CS(=O)(=O)c1ccc(C(=O)C2C(=O)CCCC2=O)c(Cl)c1COCC(F)(F)F,inactive
11,C=CCOC(F)(C(F)(F)F)C(F)(F)F,inactive
12,Cc1cc(C(C)(C)c2ccc(O)c(C)c2)ccc1O,inactive
13,N#CCC#N,inactive
14,COCC(=O)N(c1c(C)cccc1C)[C@H](C)C(=O)OC,inactive
15,CC(C)(C)c1cc([N+](=O)[O-])cc(C(C)(C)C)c1O,inactive
16,C1CCC(C2CCCCC2)CC1,inactive
17,C=CC(=O)[O][Sn]([CH2]CCC)([CH2]CCC)[CH2]CCC,inactive
18,CC(C)CC(C)(c1ccc(O)cc1)c1ccc(O)cc1,inactive
19,CCC(C)(C#N)N=NC(C)(C#N)CC (stereo not given),inactive
20,CC(c1ccc(O)cc1)c1ccc(O)cc1,inactive

row,Structure (SMILES),outcome
1,COc1nn(C(=O)NS(=O)(=O)c2ccccc2OC(F)(F)F)c(=O)n1C,inactive
2,CNC(=O)N(C)c1nc2ccccc2s1,inactive
3,CN(C)C(=S)S,inactive
4,Cc1ccccc1OP(=O)(Oc1ccccc1C)Oc1ccccc1C,inactive
5,CCCCS(=O)(=O)Cl,inactive
6,O=C(NC(=O)c1c(F)cccc1F)Nc1cc(Cl)c(F)c(Cl)c1F,inactive
7,O=C/C(Cl)=C(/Cl)C(=O)O,inactive
8,O=C(Nc1ccc(Br)cc1)c1cc(Br)cc(Br)c1O,inactive
9,CCCCN(CCCC)C(=S)[S-].CCCCN(CCCC)C(=S)[S-].[Ni+2],inactive
10,O=C(NC(=O)c1c(F)cccc1F)Nc1cc(Cl)c(OC(F)(F)C(F)C(F)(F)F)cc1Cl (stereo not given),inactive
11,Cc1cccc(N=Nc2ccc(N(C)C)cc2)c1,inactive
12,CC(C)(C1CCC(O)CC1)C1CCC(O)CC1 (stereo not given),inactive
13,CCOP(=S)(OCC)SCSc1cc(Cl)ccc1Cl,inactive
14,O=C(N[C@H]1CN2CCC1CC2)c1ccc2c(c1)OCCO2,inactive
15,CC(=Cc1ccccc1)[N+](=O)[O-],inactive
16,Clc1cc(C(Cl)(Cl)Cl)cnc1Cl,inactive
17,CC(C)(c1ccccc1)c1cc(-n2nc3ccccc3n2)c(O)c(C(C)(C)c2ccccc2)c1,inactive
18,C[N+](C)(C)Cc1ccccc1,inactive
19,CCOc1cc(C=O)ccc1O,inactive
20,Oc1c(Cl)cc(Cl)cc1Cl,inactive
